The values below come from PubChem BioAssay AID651558 (National Center for Advancing Translational Sciences (NCATS), 2012).

In all, about 1,200 compounds went through this assay and about 480 (40%) were called active. Another 29% or so got no clear call; they are omitted. The list shows a part of the results. Unmarked numbers belong to inactive results. The call rests on the fitted dose curve; in most records, active means well fitted inhibition curve with a large enough effect; inconclusive means small, poorly fitted or top-dose-only effect; inactive means no such curve, though single readings can be large or run the other way.
On the % scale 0 is the no-effect control and ±100 the full control effect; potency means the concentration at half of the fitted maximal effect.

The nature of this test: qHTS Assay to Find Inhibitors of Chronic Active B-Cell Receptor Signaling: Hit Validation in Primary Screen. Further: nearly all actives have a fitted effect of over 75% in size. The settings on record: ABC-DLBCL IkB-luc/CBR ratio luminescence, 4 h; series mostly up to 46.1 µM; activity change, negative = inhibition: at the top concentration. The procedure, abridged:
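Concentration series (3 nM to 46 uM) tested on TMD8 cells induced with doxycycline for 4 h. Filter-corrected green (IkBa fusion) over red (unfused) luciferase signal; Data were normalised to 10 uM MG-132 and untreated cell wells.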
For orientation: Quantitative high-throughput screening tests each substance at several concentrations.
With `CCOc1c(Cl)cc(CNCC(C)C)cc1OC`, the “activity change, negative = inhibition” value was -6.38%.

Take `CCc1nnc(NC(=S)Nc2ccccc2)s1`: the Potency is 0.651 µM (active). Consider `CC1CCc2c(sc(NC(=O)CSc3nc(N)cc(=O)[nH]3)c2C(N)=O)C1` (stereo not given), for which the Potency was 10.3 µM (active). With `Cc1[nH][nH]c(=O)c1C(c1c(C)[nH][nH]c1=O)c1cn(Cc2ccc(F)cc2)c2ccccc12`, the Potency was 14.6 µM (active).

Regarding `Cc1c(CCC(=O)N2CCC(C(=O)O)(c3ccccc3)CC2)c(=O)oc2cc3oc4c(c3cc12)CCCC4`, the “activity change, negative = inhibition” value was -14.9%.

In the case of `Cc1ccc(CCC(=O)Nc2ncc(Cc3cc(Cl)ccc3Cl)s2)o1`, the Potency is 1.3 µM (active). In the case of `CCOC(=O)C(C)Oc1cccc2c(=O)n(CC(=O)NCc3ccc4c(c3)OCO4)ccc12` (stereo not given), the Potency is 20.6 µM (active). For `CCOC(=O)c1[nH]c(C)c(C(=O)OCC)c1C`, the Potency is 18.4 µM (active). Take `CC1CCC2C(=O)N(c3ccc(C(=O)Oc4cccc5cccnc45)cc3)C(=O)C2C1` (stereo not given): the “activity change, negative = inhibition” value is -1.42%.

On to `CCOC(=O)C(NCc1ccccc1)(NC(=O)c1ccccc1)C(F)(F)F` (stereo not given), for which the “activity change, negative = inhibition” value is -4.33%. Turning to `O=C(NC(=S)N1CCOCC1)c1cn(-c2ccccc2)nc1-c1ccccc1`, the “activity change, negative = inhibition” value is -5.47%. For `CCCC(=O)OCCNc1cc(Sc2nccn2C)c2nonc2c1[N+](=O)[O-]`, the Potency is 3.66 µM (active). As for `COc1ccc(-c2cc(C(=O)NN)[nH]n2)cc1OC`, the “activity change, negative = inhibition” value was -13.1%. With `Cc1ccc(/C=N/NC(=O)c2cc(-c3cccnc3)nc3ccccc23)cc1`, the Potency is 2.31 µM (active). `COC(=O)C1C(O)=C(C=Nc2ccccc2)C(=O)CC1(C)C` (stereo not given): the Potency was 16.4 µM (active). As to `Cc1ccccc1C(=O)N1CCC(C(=O)N2CCN(Cc3ccc4c(c3)OCO4)CC2)CC1`, the “activity change, negative = inhibition” value was -22%. Regarding `CN1CCN(Cc2cc(COCc3ccccc3)c3cccnc3c2O)CC1`, the “activity change, negative = inhibition” value is -1.6%.

As for `O=C(Oc1c(CN2CCOCC2)cc(Cl)c2cccnc12)c1ccccc1Cl`, the “activity change, negative = inhibition” value is -4.71%. For `O=C(c1ccc(CS(=O)c2ccccc2Cl)o1)N1CCN(c2ccccc2)CC1` (stereo not given), the Potency was 14.6 µM (active). Turning to `Cc1ccccc1NC(=S)c1ccc2ccccc2n1`, the “activity change, negative = inhibition” value was 1.75%. The same measure, in the same setting: the result for `CCOC(=O)c1cnc(Nc2nc3ccccc3o2)nc1CSC(=S)N1CCCCC1` reads -3.65%. As to `Cc1cc(Cl)n2c(nc3ccccc32)c1C#N`, the Potency was 1.84 µM (active).

Turning to `C#CCOCCOCCOCCNc1nc(N2CCN(C(=O)[C@H](C(C)C)n3cc(CCO)nn3)CC2)nc(N2CCN(C(=O)[C@H]([C@@H](C)CC)n3cc(CCCN=C(N)N)nn3)CC2)n1`, the “activity change, negative = inhibition” value was 49.8%. Still for that read-out and setting: the result for `COc1ccc(NC(=S)N=Nc2c(O)[nH]c3ccccc23)cc1` reads -16.6%. In the case of `Cc1cc(=O)oc2cc(OCC3CC(c4ccccc4Cl)=NO3)ccc12` (stereo not given), the Potency was 2.59 µM (active). `C/C(=N/NC(=O)COc1cc(C)ccc1C(C)C)C(=O)O`: the “activity change, negative = inhibition” value is -2%. `CC(C)Oc1ccccc1C1CC(=O)Nc2cc3c(cc21)OCCO3` (stereo not given): the Potency was 8.2 µM (active). As for `C=CCNc1ncnc2c1ncn2C1OC(CO)C(O)C1O` (stereo not given), the Potency is 23.1 µM (active). The same measure, in the same setting: in the case of `Cc1cc2nc(/C=C/c3cccnc3)[nH]c2cc1C` it was 1.03 µM (active). On the same count and under the same terms, the result for `COC(=O)CCC(=O)NC(=S)Nc1sc(C)c(C)c1C(N)=O` reads 4.61 µM (active).

Consider `NC(=S)Nc1nc2ccccc2s1`, for which the “activity change, negative = inhibition” value was -0.485%. Still for that read-out and setting: in the case of `Nc1ncnc2c1ncn2[C@@H]1O[C@H](CNCc2ccc(-c3cc(C(F)(F)F)ccc3Cl)o2)[C@@H](O)[C@H]1O` it was -19.2%. `CN(C)c1nc(=Nc2cccc(Cl)c2)ss1`: the Potency is 20.6 µM (active). Turning to `COc1cc(C2=NOC(C(=O)NCc3ccc(F)cc3)C2)cc(OC)c1OC` (stereo not given), the Potency was 4.61 µM (active). Take `CCOC(=O)CSC1=C(C#N)C(c2ccc(C)o2)CC(=O)N1` (stereo not given): the Potency was 4.11 µM (active).

For `CCCc1nnc(NC(=S)Nc2ccccc2)s1`, the Potency is 0.164 µM (active).

For the molecule `CC1CCC(n2c(=S)[nH]c3ccccc3c2=O)CC1` (stereo not given), the “activity change, negative = inhibition” value was -10.4%. On the same count and under the same terms, in the case of `O=C(Cc1cccs1)N/N=C/C=C/c1ccco1` it was -17.3%.

For `C[C@@H]1C[C@H]2[C@@H]3C[C@H](F)C4=CC(=O)C=C[C@]4(C)[C@@]3(F)[C@@H](O)C[C@]2(C)[C@@]1(O)C(=O)CO`, the “activity change, negative = inhibition” value was -15.3%. Turning to `CCOc1ccccc1C(=O)N1CCN(c2cccc(Cl)c2)CC1`, the Potency is 0.517 µM (active). Regarding `C=CCNC(=S)N/N=C/c1ccc(C)cc1C`, the “activity change, negative = inhibition” value was -9.31%.

In the case of `CCN(C(=O)c1cnc(NC(C)C)cc1C(F)(F)F)c1ccc(Cl)cc1Cl`, the “activity change, negative = inhibition” value was -22.7%. With `OCc1ccnc2c(O)cccc12`, the “activity change, negative = inhibition” value was 3.41%. The same measure, in the same setting: the result for `CC1=NN(C(N)=S)C(=O)C1N=Nc1cccc(C)c1` (stereo not given) reads 21%. As to `Cc1ccc(-c2cc(C(=O)N/N=C/c3c(C)nn(-c4ccccc4)c3C)[nH]n2)cc1`, the Potency was 2.31 µM (active). Same read-out and setting: in the case of `Cc1nn(-c2ccccc2)c(C)c1/C=N/NC(=O)c1cc(-c2cccs2)[nH]n1` it was 3.26 µM (active); in that of `Cc1nn(-c2ccccc2)c(C)c1/C=N/NC(=O)c1cc(-c2ccccc2)n[nH]1`, 2.31 µM (active). As to `CCOc1ccccc1C1CC(=O)Nc2cc3c(cc21)OCCO3` (stereo not given), the Potency is 10.3 µM (active).

With `O=C(Oc1ccc(Cl)c2cccnc12)C12CC3CC(CC(C3)C1)C2`, the “activity change, negative = inhibition” value is 74.1%.

Turning to `COC(=O)Nc1nc2ccc(Sc3ccccc3)cc2[nH]1`, the “activity change, negative = inhibition” value is 52%.
